Measurements taken from PubChem BioAssay (EPA / NIEHS).
“And” between values parts separate entries of the source, which are not always exact repeats. Equal values may be shown once. Some compounds were tested as several samples or in several runs, with calls that do not always agree. The source made the active and inactive calls. The calls were made as follows: active = hit-call score of the fitted dose curve at least 0.9, where 1 is the maximum; inactive = score below 0.9.

Legend:
[1] = molecular target: Paired box protein Pax-6 (Homo sapiens) (UniProt P26367); test: ATG_Pax6_CIS: Attagene CIS-FACTORIAL HepG2 Assay for human Paired Box 6 (PAX6) (AID 2282956); details: HepG2 CIS-FACTORIAL PAX6 reporter transcription, RNA readout; actives raise or lower the signal
Outline: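 HepG2 cells transiently transfected with cis-promoter-driven multiplexed reporter units sensing endogenous transcription factor activity; 24 h chemical exposure. Reporter mRNA quantified by RT-PCR, 6-FAM labelling, HpaI digestion and capillary electrophoresis; bidirectional fit versus DMSO baseline.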

[2] = ATG_PXRE_CIS: Attagene CIS-FACTORIAL HepG2 Assay for human Pregnane X Receptor Element (PXRE) (AID 2282957); details: HepG2 Attagene CIS-FACTORIAL PXRE reporter, mRNA; actives raise or lower the signal
Outline: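 Transiently transfected HepG2 cells were dosed and incubated for 24 h. RNA was then isolated, DNase-treated, reverse-transcribed and reporter sequences amplified. Labeled, HpaI-digested fragments were quantified by capillary electrophoresis against DMSO.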

[3] = ATG_RORE_CIS: Attagene CIS-FACTORIAL HepG2 Assay for human RAR-related Orphan Receptor Element (RORE) (AID 2282959); details: HepG2 Attagene cis-factorial RORE reporter, mRNA; actives raise or lower the signal
Outline: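 HepG2 cells carrying transiently transfected cis-regulated reporter units; RORE-driven reporter mRNA quantified 24 h post-dosing by RT-PCR, 6-FAM primer extension, HpaI digestion and capillary electrophoresis. Bidirectional fit versus DMSO.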

[4] = ATG_Sox_CIS: Attagene CIS-FACTORIAL HepG2 Assay for human SRY-box transcription factor (SOX) (AID 2282960); details: HepG2 Attagene cis-factorial SOX reporter, mRNA; actives raise or lower the signal
Outline: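 HepG2 cells transiently transfected with multiple cis-regulated reporter units, then dosed for 24 h. Reporter mRNA quantified by RT-PCR, fluorescent labelling, HpaI digestion and capillary electrophoresis; bidirectional fit versus DMSO.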

[5] = molecular target: Transcription factor Sp1 (Homo sapiens) (UniProt P08047); test: ATG_Sp1_CIS: Attagene CIS-FACTORIAL HepG2 Assay for human Specificity Protein 1 (Sp1) (AID 2282961); details: HepG2 Sp1 cis-reporter transcription, actives raise or lower the signal
Outline: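 HepG2 cells transiently transfected with multiplexed cis-regulated reporter constructs, chemical exposure 24 h. Reporter mRNA quantified by RT-PCR with capillary electrophoresis; bidirectional fit relative to DMSO.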

[6] = ATG_SREBP_CIS: Attagene CIS-FACTORIAL HepG2 Assay for human Sterol Regulatory Element Binding (SREBP) (AID 2282962); details: HepG2 Attagene cis-factorial SREBP reporter, mRNA; actives raise or lower the signal
Outline: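 HepG2 cells transiently transfected with multiplexed cis-promoter reporter units sensing endogenous transcription factors; reporter mRNA measured 24 h after dosing by RT-PCR, 6-FAM labeling, HpaI digestion and capillary electrophoresis. Bidirectional fit versus DMSO.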

[7] = molecular target: Signal transducer and activator of transcription 3 (Homo sapiens) (UniProt P40763); test: ATG_STAT3_CIS: Attagene CIS-FACTORIAL HepG2 Assay for human Signal Transducer and Activator of Transcription 3 (STAT3) (AID 2282963); details: HepG2, Attagene cis-factorial STAT3 reporter transcription; actives raise or lower the signal
Outline: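 Values derive from bidirectional fits relative to DMSO of reporter mRNA levels, measured by RT-PCR with capillary electrophoresis, in HepG2 cells carrying transiently transfected cis-regulated reporter units and exposed 24 h.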

[8] = ATG_TCF_b_cat_CIS: Attagene CIS-FACTORIAL HepG2 Assay for human T-Cell-Factor with beta-catenin (TCF/b-cat) (AID 2282965); details: HepG2 TCF/beta-catenin cis-reporter transcription, actives raise or lower the signal
Outline: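 Cells of the HepG2 line carry transiently transfected reporter units whose promoters respond to endogenous factors. Twenty-four hours post-dosing, reporter mRNA induction is measured by fluorescent RT-PCR and capillary electrophoresis, with DMSO as baseline.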

[9] = ATG_PPRE_CIS: Attagene CIS-FACTORIAL HepG2 Assay for human Peroxisome Proliferator-activated Response Element (PPRE) (AID 2282958); details: HepG2 PPRE cis-element reporter, Attagene transcription factor profiling; actives raise or lower the signal
Outline: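 HepG2 cells are transiently transfected with multiplexed cis-promoter reporter units to report endogenous PPAR activity. After 24 h dosing, reporter mRNA is read by RT-PCR and capillary electrophoresis. Fitting is bidirectional against DMSO.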

[10] = ATG_TA_CIS: Attagene CIS-FACTORIAL HepG2 Assay for human TA Basal Promoter (AID 2282964); details: HepG2 Attagene CIS-factorial TA basal promoter reporter; actives raise or lower the signal
Outline: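 Fluorescence from labelled RT-PCR reporter fragments, separated by capillary electrophoresis, gives the signal. Cells: HepG2 transiently carrying multiple reporter units, 24 h chemical dosing. Gain or loss relative to DMSO.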

Measured: AC50

Chain of Signal transducer and activator of transcription 3 (Homo sapiens) (P40763 whole entry, looked up): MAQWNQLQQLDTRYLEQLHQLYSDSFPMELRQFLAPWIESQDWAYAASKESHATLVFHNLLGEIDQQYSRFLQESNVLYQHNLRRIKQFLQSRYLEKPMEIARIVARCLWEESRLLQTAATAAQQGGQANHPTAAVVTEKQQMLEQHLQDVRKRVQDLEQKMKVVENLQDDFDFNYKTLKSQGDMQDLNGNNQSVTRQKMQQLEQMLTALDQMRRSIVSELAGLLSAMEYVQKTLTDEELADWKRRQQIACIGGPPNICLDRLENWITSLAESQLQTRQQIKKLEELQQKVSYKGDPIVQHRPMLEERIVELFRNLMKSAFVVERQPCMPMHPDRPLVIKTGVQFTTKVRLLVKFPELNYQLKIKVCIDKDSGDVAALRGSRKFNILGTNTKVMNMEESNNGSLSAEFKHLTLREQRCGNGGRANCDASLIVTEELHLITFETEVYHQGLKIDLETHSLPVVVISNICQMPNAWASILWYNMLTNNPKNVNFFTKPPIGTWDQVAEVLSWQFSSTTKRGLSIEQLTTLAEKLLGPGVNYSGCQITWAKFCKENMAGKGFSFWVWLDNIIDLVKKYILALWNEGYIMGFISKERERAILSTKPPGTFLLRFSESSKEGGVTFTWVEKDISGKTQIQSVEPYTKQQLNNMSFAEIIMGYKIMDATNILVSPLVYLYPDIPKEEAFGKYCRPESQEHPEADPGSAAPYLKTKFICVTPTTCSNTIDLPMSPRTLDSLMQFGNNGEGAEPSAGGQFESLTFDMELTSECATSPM
Chain of Paired box protein Pax-6 (Homo sapiens) (P26367 whole entry, looked up): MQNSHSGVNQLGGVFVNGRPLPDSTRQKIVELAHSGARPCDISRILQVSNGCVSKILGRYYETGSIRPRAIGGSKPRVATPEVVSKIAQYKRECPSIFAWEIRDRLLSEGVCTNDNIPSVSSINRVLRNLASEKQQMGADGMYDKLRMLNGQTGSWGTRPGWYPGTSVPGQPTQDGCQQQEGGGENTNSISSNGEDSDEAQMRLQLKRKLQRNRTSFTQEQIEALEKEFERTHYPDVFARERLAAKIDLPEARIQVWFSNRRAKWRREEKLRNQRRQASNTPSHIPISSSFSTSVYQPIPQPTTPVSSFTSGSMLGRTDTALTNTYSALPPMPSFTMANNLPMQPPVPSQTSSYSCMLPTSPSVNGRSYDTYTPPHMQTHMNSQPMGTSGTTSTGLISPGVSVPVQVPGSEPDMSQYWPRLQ
Chain of Transcription factor Sp1 (Homo sapiens) (P08047 whole entry, looked up): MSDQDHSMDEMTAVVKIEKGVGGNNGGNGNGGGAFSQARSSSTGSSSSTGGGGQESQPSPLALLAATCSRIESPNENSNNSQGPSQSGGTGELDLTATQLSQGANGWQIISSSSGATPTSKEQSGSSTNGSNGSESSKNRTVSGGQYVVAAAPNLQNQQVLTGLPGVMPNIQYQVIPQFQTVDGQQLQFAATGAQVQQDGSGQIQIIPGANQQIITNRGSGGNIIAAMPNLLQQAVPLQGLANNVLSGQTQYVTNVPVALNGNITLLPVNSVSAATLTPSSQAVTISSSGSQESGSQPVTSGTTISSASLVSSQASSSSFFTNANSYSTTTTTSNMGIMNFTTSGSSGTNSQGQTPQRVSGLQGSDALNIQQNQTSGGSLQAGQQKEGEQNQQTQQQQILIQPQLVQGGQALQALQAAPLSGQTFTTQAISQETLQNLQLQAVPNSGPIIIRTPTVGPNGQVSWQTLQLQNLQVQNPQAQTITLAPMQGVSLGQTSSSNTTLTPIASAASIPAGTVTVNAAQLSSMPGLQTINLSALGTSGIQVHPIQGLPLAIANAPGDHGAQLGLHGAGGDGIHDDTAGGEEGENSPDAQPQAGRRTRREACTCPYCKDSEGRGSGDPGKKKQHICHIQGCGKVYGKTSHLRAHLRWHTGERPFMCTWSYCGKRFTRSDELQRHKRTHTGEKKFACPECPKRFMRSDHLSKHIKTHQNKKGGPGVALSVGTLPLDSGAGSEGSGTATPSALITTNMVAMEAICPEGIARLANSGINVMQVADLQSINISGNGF

C[C@]12CCC(=O)C=C1CC[C@@H]1[C@@H]2CC[C@]2(C)C(=O)CC[C@@H]12
active: [2] 15.2 µM and 27.7 µM and 15.3 µM | [6] 68.4 µM
inactive: [1] | [2] | [3] | [4] | [5] | [6] | [7] | [8]

OCC(O)CO
inactive: [1] | [2] | [9] | [3] | [4] | [5] | [6] | [7] | [8]
active: [2] 15.9 µM | [9] 26.1 µM

CCC(C)(CC)c1cc(NC(=O)c2c(OC)cccc2OC)on1
active: [2] 0.202 µM | [6] 10.8 µM
inactive: all other assays above

Oc1c(Cl)c(Cl)c(Cl)c(Cl)c1Cl
inactive: [4] | [6] | [7] | [8]
active: [1] 50 µM and 14 µM and 34 µM | [2] 13.6 µM and 12.2 µM and 5.75 µM | [3] 24.1 µM and 5.68 µM and 4.77 µM | [4] 23.5 µM and 31.3 µM | [5] 20.7 µM and 27.9 µM and 166 µM | [6] 50 µM and 83.2 µM | [8] 11.8 µM

CCOP(=S)(OCC)SCSC(C)(C)C
inactive: [1] | [4] | [5] | [7] | [8]
active: [2] 7.42 µM and 2.05 µM | [6] 100 µM and 73.9 µM

O=C(O)C(F)(F)C(F)(F)C(F)(F)C(F)(F)C(F)(F)F
not listed: [9] | [10]
inactive: all other assays above

O=S(=O)(O)C(F)(F)C(F)(F)C(F)(F)C(F)(F)F
not listed: [9]
inactive: all other assays above

ClC1=C(Cl)[C@]2(Cl)[C@@H]3[C@@H](Cl)[C@H]4O[C@H]4[C@@H]3C1(Cl)C2(Cl)Cl
active: [2] 3.28 µM | [5] 26.7 µM | [6] 51.4 µM
not listed: [9] | [10]
inactive: all other assays above

C=CC(=O)NCNC(=O)C=C
not listed: [3] | [9]
inactive: all other assays above

Clc1ccc(C(Cl)(Cl)Cl)cc1
not listed: [9]
inactive: all other assays above

ClC1=C(Cl)[C@]2(Cl)[C@@H]3[C@@H]4C[C@@H]([C@H]5O[C@@H]45)[C@@H]3[C@@]1(Cl)C2(Cl)Cl
active: [2] 2.36 µM | [3] 81.4 µM | [8] 56.2 µM
not listed: [9] | [10]
inactive: all other assays above

CC(C)C(=O)OCC(C)(C)C(OC(=O)C(C)C)C(C)C (stereo not drawn)
active: [2] 26.7 µM
not listed: [9]
inactive: all other assays above

COS(=O)(=O)OC
not listed: [9] | [10]
inactive: all other assays above

C=CC(N)=O
active: [2] 34 µM
not listed: [9] | [10]
inactive: all other assays above

Cc1cccc([N+](=O)[O-])c1
not listed: [3] | [9]
inactive: all other assays above

Cc1cc2c3c(c1)C(c1ccccc1)=N[C@@H](NC(=O)c1ccncc1)C(=O)N3CC2
active: [1] 100 µM | [2] 0.909 µM | [3] 6.95 µM | [5] 181 µM | [6] 19.9 µM | [10] 100 µM | [8] 35.8 µM
inactive: [4] | [7]

Oc1ccc(Cl)cc1Cl
active: [2] 64.5 µM
not listed: [9]
inactive: all other assays above

CCC(C)c1cc([N+](=O)[O-])cc([N+](=O)[O-])c1O (stereo not drawn)
inactive: [2] | [7] | [8]
active: [1] 56.2 µM | [3] 26.4 µM | [4] 10.8 µM | [5] 20.9 µM | [6] 27.6 µM
